{
  "source": "PubChem BioAssay AID504911",
  "about": "(Southern Research Specialized Biocontainment Screening …, 2011)",
  "note": "Results with a measured potency or affinity are listed apart. Calls of active or inactive are those of the source. How the calls were made is not given here.",
  "data": [
    {"test": "THP-1 cell cytotoxicity, cytotoxicity control, set 4 (AID 504911)", "details": "THP-1 cytotoxicity; series mostly up to 100 µM", "values": [
      {"compound": "Cc1c[nH]c(=S)[nH]c1=O", "outcome": "inactive"},
      {"compound": "CC[C@@H](CO)NCCN[C@@H](CC)CO", "outcome": "inactive"},
      {"compound": "CN(C)C(=O)CSc1nc2ccccc2c(=O)[nH]1", "outcome": "inactive"},
      {"compound": "COc1c(N2CCNC(C)C2)c(F)cc2c(=O)c(C(=O)O)cn(C3CC3)c12", "note": "(stereo unspecified)", "outcome": "inactive"},
      {"compound": "Cc1ccc(NC(=O)CSc2nc3ccccc3c(=O)[nH]2)cc1Cl", "outcome": "inactive"},
      {"compound": "Cc1nc(SCC(=O)NC2CCCC2)[nH]c(=O)c1C", "outcome": "inactive"},
      {"compound": "Cc1cc(=O)[nH]c(SCC(=O)NC2CCCCC2)n1", "outcome": "inactive"},
      {"compound": "CC(C)CCNC(=O)CSc1nc2c(c(=O)[nH]1)CCC2", "outcome": "inactive"},
      {"compound": "CCOC1OC(=O)C(Cl)=C1Nc1ccccc1C", "note": "(stereo unspecified)", "outcome": "inactive"},
      {"compound": "NNC(=O)c1ccncc1", "outcome": "inactive"},
      {"compound": "Cc1[nH]c(=S)[nH]c(=O)c1C", "outcome": "inactive"},
      {"compound": "Nc1cc(=O)[nH]c(SCC(=O)NC2CCCCC2)n1", "outcome": "inactive"},
      {"compound": "COC(=O)c1ccc(CNc2c(N3CCCC3)c(=O)c2=O)cc1", "outcome": "inactive"},
      {"compound": "Cn1c(SCC(=O)NC2CCCCC2)nc2ccccc2c1=O", "outcome": "inactive"},
      {"compound": "O=c1[nH]c(=S)[nH]c2ccccc12", "outcome": "inactive"},
      {"compound": "NC(=O)CSc1nc2ccccc2c(=O)[nH]1", "outcome": "inactive"}
    ]}
  ]
}
